Assays:
[1] = target: Serine/threonine-protein kinase SIK1 (Homo sapiens) (UniProt P57059); conditions: at 10 µM
[2] = target: SRSF protein kinase 1 (Homo sapiens) (UniProt Q96SB4); conditions: at 1 µM
[3] = target: SRSF protein kinase 1 (Homo sapiens) (UniProt Q96SB4); conditions: at 10 µM
[4] = target: SRSF protein kinase 2 (Homo sapiens) (UniProt P78362); conditions: at 1 µM
[5] = target: SRSF protein kinase 2 (Homo sapiens) (UniProt P78362); conditions: at 10 µM
[6] = target: Serine/threonine-protein kinase 33 (Homo sapiens) (UniProt Q9BYT3); conditions: at 1 µM
Serine/threonine-protein kinase 33 (Homo sapiens), sequence (Q9BYT3 whole entry, looked up): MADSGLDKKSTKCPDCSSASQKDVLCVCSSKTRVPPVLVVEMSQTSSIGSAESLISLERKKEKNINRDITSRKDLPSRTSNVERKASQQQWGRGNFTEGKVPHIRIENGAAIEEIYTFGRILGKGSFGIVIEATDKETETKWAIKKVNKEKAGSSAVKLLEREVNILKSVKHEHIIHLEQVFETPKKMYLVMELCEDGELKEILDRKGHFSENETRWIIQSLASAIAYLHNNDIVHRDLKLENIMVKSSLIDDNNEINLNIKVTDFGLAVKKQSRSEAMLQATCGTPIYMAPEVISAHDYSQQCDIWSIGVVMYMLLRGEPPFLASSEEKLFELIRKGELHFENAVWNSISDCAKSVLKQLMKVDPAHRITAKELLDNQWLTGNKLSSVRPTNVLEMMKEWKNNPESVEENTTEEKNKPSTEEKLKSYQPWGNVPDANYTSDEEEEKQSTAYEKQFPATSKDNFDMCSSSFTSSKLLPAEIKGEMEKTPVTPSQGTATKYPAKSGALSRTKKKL

[7] = target: Serine/threonine-protein kinase 33 (Homo sapiens) (UniProt Q9BYT3); conditions: at 10 µM
[8] = target: Serine/threonine-protein kinase PLK2 (Homo sapiens) (UniProt Q9NYY3); conditions: at 1 µM
Serine/threonine-protein kinase PLK2 (Homo sapiens), sequence (Q9NYY3 whole entry, looked up): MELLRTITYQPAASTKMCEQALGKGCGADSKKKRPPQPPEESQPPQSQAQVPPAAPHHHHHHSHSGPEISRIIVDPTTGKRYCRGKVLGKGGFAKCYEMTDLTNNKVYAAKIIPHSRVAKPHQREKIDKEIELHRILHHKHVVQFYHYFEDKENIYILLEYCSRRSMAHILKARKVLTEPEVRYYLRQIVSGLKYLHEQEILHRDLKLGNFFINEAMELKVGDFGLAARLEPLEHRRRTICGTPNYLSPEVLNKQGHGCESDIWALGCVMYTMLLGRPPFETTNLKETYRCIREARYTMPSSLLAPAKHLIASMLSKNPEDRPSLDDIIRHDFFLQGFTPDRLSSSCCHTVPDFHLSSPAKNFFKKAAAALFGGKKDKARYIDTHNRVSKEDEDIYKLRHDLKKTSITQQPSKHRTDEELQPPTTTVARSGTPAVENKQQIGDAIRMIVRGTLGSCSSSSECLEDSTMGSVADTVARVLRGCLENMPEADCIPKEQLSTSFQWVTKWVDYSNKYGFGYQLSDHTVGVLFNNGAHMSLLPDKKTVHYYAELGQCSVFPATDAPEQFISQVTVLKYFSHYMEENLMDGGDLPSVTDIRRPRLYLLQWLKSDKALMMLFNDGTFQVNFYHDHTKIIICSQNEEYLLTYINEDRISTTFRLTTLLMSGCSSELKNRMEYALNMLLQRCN

[9] = target: Serine/threonine-protein kinase PLK2 (Homo sapiens) (UniProt Q9NYY3); conditions: at 10 µM
[10] = target: Tyrosine-protein kinase SYK (Homo sapiens) (UniProt P43405); conditions: at 1 µM
[11] = target: Tyrosine-protein kinase SYK (Homo sapiens) (UniProt P43405); conditions: at 10 µM
[12] = target: T1, Mitogen-activated protein kinase kinase kinase 7 (Homo sapiens) (UniProt O43318); conditions: at 1 µM
T1 sequence (whole entry): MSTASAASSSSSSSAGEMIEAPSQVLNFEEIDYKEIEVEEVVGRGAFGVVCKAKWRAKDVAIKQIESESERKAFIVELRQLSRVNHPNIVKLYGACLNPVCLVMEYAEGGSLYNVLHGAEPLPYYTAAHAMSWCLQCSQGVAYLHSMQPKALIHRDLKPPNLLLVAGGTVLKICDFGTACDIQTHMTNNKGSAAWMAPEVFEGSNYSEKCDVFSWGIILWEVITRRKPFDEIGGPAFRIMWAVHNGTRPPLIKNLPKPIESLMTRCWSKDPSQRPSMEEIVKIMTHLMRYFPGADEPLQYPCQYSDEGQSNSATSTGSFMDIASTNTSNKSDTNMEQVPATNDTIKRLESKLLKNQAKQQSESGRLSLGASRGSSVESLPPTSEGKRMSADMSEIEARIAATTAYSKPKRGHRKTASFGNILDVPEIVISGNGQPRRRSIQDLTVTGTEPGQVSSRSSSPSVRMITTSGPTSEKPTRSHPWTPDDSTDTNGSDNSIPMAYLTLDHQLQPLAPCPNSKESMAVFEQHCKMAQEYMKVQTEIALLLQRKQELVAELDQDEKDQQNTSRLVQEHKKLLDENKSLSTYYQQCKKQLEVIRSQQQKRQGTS

[13] = target: T1, Mitogen-activated protein kinase kinase kinase 7 (Homo sapiens); conditions: at 10 µM
[14] = target: T2, Serine/threonine-protein kinase TAO1 (Homo sapiens) (UniProt Q7L7X3); conditions: at 1 µM
T2 sequence (whole entry): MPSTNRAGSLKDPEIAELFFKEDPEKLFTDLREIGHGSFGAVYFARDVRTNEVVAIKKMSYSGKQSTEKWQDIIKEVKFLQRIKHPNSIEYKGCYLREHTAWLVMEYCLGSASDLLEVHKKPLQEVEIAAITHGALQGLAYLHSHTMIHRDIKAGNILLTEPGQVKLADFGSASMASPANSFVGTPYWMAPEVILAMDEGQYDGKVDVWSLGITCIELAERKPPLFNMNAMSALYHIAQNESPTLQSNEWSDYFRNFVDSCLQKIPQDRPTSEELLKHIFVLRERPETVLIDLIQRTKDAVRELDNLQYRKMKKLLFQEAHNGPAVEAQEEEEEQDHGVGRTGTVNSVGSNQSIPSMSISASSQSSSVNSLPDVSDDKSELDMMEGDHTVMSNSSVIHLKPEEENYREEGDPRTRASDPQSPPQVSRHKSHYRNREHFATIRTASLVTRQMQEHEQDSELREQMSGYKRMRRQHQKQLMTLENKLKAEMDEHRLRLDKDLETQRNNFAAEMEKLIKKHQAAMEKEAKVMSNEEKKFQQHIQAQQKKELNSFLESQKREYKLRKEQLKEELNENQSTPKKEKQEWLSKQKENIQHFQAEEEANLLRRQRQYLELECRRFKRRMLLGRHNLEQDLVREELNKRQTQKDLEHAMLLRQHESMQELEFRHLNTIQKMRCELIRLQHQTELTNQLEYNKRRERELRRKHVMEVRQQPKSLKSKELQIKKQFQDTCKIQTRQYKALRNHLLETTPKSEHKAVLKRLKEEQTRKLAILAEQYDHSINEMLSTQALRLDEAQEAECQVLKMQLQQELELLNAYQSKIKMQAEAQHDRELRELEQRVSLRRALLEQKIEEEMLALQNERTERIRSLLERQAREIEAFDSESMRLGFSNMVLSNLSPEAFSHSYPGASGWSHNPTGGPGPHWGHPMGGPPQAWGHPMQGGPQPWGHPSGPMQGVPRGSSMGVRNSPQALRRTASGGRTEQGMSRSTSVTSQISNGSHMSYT

[15] = target: T2, Serine/threonine-protein kinase TAO1 (Homo sapiens); conditions: at 10 µM
[16] = target: T3, Serine/threonine-protein kinase TAO2 (Homo sapiens) (UniProt Q9UL54); conditions: at 1 µM
T3 sequence (whole entry): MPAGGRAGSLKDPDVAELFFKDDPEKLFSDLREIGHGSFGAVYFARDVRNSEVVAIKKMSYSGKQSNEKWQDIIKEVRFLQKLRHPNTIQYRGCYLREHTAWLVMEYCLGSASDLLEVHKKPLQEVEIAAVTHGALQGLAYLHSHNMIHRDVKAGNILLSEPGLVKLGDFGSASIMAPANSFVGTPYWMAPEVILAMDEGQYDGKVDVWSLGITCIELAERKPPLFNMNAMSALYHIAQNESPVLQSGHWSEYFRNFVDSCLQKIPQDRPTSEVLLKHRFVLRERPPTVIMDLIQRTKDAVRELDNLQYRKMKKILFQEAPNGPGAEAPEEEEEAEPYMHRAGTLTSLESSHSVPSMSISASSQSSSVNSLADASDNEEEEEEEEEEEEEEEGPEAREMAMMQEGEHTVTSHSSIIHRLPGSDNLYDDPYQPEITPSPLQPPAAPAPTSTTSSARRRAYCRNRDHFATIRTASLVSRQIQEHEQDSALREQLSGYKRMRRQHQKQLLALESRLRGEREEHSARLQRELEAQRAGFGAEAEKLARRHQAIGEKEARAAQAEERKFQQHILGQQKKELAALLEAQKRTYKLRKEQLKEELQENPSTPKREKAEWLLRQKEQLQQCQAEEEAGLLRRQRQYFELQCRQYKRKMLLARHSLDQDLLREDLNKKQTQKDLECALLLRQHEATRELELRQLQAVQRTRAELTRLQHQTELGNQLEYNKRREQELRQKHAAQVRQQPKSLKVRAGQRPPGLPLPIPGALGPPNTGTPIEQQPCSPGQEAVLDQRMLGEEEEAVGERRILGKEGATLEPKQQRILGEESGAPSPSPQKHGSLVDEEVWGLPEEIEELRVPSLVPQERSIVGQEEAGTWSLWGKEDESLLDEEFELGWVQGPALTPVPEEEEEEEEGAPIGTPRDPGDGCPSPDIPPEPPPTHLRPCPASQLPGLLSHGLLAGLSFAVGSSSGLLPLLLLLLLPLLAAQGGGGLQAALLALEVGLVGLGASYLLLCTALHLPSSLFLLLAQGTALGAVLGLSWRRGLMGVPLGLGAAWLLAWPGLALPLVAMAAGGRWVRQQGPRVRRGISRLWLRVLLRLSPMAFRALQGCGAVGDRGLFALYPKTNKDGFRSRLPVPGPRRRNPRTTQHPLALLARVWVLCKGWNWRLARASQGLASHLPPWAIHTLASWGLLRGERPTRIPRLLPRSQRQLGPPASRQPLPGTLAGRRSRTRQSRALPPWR

[17] = target: T3, Serine/threonine-protein kinase TAO2 (Homo sapiens); conditions: at 10 µM
[18] = target: T4, Serine/threonine-protein kinase TAO3 (Homo sapiens) (UniProt Q9H2K8); conditions: at 1 µM
T4 sequence (whole entry): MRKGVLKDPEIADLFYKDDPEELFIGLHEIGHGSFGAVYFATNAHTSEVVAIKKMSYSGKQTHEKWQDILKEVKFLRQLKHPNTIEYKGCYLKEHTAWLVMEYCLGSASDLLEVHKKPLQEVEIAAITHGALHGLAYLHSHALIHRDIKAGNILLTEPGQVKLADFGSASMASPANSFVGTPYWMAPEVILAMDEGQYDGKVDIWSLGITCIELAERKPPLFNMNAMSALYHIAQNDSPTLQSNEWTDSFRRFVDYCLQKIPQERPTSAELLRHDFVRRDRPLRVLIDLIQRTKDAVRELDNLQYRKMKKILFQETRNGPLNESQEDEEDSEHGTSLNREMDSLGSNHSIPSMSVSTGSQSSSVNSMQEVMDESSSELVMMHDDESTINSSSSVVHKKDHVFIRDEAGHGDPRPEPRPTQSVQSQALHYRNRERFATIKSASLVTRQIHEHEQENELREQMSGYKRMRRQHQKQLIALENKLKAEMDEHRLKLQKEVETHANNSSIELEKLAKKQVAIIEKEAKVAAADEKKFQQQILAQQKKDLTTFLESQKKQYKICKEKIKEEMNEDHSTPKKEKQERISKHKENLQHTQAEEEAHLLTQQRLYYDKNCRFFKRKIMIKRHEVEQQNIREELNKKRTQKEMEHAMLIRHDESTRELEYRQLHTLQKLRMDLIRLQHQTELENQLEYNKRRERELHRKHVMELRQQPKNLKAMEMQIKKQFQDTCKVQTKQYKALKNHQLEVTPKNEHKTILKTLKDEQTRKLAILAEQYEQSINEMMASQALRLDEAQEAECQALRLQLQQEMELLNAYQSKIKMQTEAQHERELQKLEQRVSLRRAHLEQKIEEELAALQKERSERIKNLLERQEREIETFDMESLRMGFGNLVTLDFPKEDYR

[19] = target: T4, Serine/threonine-protein kinase TAO3 (Homo sapiens); conditions: at 10 µM
[20] = target: T5, Serine/threonine-protein kinase TBK1 (Homo sapiens) (UniProt Q9UHD2); conditions: at 1 µM
T5 sequence (whole entry): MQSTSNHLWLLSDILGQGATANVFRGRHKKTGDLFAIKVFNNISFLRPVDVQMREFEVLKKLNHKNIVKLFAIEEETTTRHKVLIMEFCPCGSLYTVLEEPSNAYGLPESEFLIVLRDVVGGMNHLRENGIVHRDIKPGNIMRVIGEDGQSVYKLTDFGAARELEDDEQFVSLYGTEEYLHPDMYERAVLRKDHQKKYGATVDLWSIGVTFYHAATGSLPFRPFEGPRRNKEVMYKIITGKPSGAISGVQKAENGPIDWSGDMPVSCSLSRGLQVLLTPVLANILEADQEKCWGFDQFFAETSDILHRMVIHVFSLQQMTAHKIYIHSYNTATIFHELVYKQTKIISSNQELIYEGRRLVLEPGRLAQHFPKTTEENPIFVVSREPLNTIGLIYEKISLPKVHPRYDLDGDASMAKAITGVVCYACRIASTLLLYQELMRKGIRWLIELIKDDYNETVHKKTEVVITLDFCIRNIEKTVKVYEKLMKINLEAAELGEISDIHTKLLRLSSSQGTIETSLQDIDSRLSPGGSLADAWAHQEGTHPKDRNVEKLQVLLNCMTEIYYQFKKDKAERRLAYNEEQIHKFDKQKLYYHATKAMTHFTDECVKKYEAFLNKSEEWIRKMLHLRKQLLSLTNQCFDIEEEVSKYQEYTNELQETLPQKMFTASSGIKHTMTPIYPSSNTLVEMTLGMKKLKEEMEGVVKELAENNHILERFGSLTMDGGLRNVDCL

SRSF protein kinase 1 (Homo sapiens), sequence (Q96SB4 whole entry): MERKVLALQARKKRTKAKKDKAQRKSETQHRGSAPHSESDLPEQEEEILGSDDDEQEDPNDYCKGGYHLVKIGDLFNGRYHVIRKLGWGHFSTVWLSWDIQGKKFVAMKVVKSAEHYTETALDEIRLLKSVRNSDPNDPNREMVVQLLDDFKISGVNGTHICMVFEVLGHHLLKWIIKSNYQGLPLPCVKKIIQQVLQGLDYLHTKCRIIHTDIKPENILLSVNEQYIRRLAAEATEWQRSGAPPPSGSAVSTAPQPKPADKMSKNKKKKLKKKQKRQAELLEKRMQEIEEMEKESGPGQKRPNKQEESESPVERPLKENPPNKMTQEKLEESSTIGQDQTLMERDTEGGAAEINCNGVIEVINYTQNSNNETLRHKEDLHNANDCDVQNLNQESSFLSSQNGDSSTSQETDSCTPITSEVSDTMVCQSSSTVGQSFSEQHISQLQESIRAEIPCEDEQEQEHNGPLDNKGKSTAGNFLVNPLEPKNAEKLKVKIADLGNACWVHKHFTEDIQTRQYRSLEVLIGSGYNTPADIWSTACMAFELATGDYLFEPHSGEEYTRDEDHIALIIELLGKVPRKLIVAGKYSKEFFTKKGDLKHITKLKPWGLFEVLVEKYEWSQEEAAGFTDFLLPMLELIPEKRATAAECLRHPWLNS
Serine/threonine-protein kinase SIK1 (Homo sapiens), sequence (P57059 whole entry): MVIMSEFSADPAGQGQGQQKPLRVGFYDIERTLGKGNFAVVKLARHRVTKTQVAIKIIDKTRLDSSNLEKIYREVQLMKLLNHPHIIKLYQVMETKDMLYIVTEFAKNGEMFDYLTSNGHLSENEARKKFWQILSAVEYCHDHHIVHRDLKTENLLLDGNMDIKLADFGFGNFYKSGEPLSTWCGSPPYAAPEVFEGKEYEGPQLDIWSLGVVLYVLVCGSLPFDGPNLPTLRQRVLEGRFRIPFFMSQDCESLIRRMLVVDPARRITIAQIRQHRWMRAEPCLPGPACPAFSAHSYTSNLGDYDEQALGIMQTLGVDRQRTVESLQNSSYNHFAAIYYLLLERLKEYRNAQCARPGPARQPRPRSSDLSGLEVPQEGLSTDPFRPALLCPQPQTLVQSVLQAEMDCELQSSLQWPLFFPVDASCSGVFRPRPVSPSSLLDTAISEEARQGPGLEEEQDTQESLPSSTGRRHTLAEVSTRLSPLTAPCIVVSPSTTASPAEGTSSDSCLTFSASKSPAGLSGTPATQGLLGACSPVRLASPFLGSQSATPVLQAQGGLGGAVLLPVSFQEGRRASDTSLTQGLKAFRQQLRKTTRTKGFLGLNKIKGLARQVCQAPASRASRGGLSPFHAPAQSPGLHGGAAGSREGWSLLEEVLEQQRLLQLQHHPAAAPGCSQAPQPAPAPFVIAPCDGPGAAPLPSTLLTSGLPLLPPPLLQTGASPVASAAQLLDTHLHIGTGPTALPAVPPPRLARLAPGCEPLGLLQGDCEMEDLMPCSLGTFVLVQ
SRSF protein kinase 2 (Homo sapiens), sequence (P78362 whole entry, looked up): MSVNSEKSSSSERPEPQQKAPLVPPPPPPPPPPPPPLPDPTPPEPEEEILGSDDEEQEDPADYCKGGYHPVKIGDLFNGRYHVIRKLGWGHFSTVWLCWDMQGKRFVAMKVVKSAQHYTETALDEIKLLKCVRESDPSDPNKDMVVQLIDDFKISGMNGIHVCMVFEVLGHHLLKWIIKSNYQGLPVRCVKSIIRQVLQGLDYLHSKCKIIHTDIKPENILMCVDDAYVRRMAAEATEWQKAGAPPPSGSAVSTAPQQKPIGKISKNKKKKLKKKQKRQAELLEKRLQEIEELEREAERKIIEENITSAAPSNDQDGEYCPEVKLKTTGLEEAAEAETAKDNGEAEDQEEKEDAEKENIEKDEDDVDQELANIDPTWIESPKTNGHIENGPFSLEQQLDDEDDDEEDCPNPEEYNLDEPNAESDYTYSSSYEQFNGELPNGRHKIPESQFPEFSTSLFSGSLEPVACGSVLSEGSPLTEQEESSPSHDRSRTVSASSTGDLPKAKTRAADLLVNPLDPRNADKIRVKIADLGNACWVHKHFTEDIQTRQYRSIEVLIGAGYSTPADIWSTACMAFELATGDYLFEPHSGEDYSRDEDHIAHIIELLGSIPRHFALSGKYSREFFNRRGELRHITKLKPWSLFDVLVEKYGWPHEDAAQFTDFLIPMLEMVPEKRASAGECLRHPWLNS

COc1cc2nccc(Oc3ccc(NC(=S)NC(=O)c4ccccc4C)cc3)c2cc1OC
residual activity [1]: 37%
residual activity [2]: 102%
residual activity [3]: 96%
residual activity [4]: 100%
residual activity [5]: 91%
residual activity [6]: 97%
residual activity [7]: 90%
residual activity [8]: 72%
residual activity [9]: 35%
residual activity [10]: 99%
residual activity [11]: 65%
residual activity [12]: 87%
residual activity [13]: 87%
residual activity [14]: 91%
residual activity [15]: 71%
residual activity [16]: 89%
residual activity [17]: 75%
residual activity [18]: 78%
residual activity [19]: 67%
residual activity [20]: 57%

CCOC(=O)c1c(C)[nH]c(/C=C2\C(=O)Nc3ccccc32)c1C
residual activity [1]: 91%
residual activity [2]: 92%
residual activity [3]: 97%
residual activity [4]: 93%
residual activity [5]: 89%
residual activity [6]: 89%
residual activity [7]: 97%
residual activity [12]: 89%
residual activity [13]: 98%
residual activity [20]: 92%

CCCCc1c(-c2ccc(OC)cc2)[nH]c2nccnc12
residual activity [1]: 78%
residual activity [2]: 118%
residual activity [3]: 106%
residual activity [4]: 90%
residual activity [5]: 84%
residual activity [6]: 106%
residual activity [10]: 37%
residual activity [11]: 39%
residual activity [13]: 86%
residual activity [14]: 48%
residual activity [15]: 48%
residual activity [16]: 64%
residual activity [17]: 82%
residual activity [18]: 81%
residual activity [19]: 90%
residual activity [20]: 61%

O=C(O)/C=C/c1cc(Br)c(Br)c(Br)c1Br
residual activity [1]: 98%
residual activity [4]: 103%
residual activity [5]: 89%
residual activity [6]: 103%
residual activity [7]: 99%
residual activity [8]: 39%
residual activity [10]: 108%
residual activity [11]: 84%
residual activity [12]: 107%
residual activity [13]: 95%
residual activity [14]: 77%
residual activity [15]: 29%
residual activity [16]: 84%
residual activity [17]: 68%
residual activity [18]: 81%
residual activity [19]: 26%
residual activity [20]: 69%

NC(=O)c1cccc(-c2cc(Nc3ccc(OC(F)(F)F)cc3)ncn2)c1
residual activity [1]: 7%
residual activity [3]: 97%
residual activity [13]: 95%
residual activity [20]: 98%

COc1ccc(Cl)cc1NC(=O)Nc1cc(C)nc2ccccc12
residual activity [1]: 134%
residual activity [4]: 94%
residual activity [5]: 86%
residual activity [6]: 99%
residual activity [7]: 98%
residual activity [11]: 88%
residual activity [12]: 98%
residual activity [13]: 95%
residual activity [17]: 85%
residual activity [18]: 95%
residual activity [19]: 83%
residual activity [20]: 78%

CSc1nc(-c2ccc(F)cc2)c(-c2ccnc(NC(C)c3ccccc3)c2)[nH]1 (stereo unspecified)
residual activity [1]: 87%
residual activity [2]: 94%
residual activity [3]: 84%
residual activity [4]: 91%
residual activity [5]: 87%
residual activity [6]: 92%
residual activity [7]: 93%
residual activity [9]: 87%
residual activity [10]: 101%
residual activity [11]: 75%
residual activity [12]: 101%
residual activity [13]: 93%
residual activity [14]: 102%
residual activity [15]: 83%
residual activity [17]: 83%
residual activity [19]: 91%
residual activity [20]: 102%

Source: ChEMBL document CHEMBL2218924, “A broad activity screen in support of a chemogenomic map for kinase signalling research and drug discovery” (Biochem J, 2013)
